According to PubChem BioAssay AID686979 (National Center for Advancing Translational Sciences (NCATS), 2013):
“And” between values parts separate entries of the source, which are not always exact repeats. Equal values may be shown once. Out of some 420,000 compounds screened, about 50,000 (12%) were called active. A call without a number means that no potency is given here. Another 26% or so got no clear call; they are omitted. This is one part of a sample in which actives are shown more often than they occur. Unmarked numbers belong to inactive results. Calls come from the whole dose curve; as a rule, active = well fitted inhibition curve with a large enough effect; inconclusive = small, poorly fitted or top-dose-only effect; inactive = flat fitted curve, though single readings scatter.

test: qHTS for Inhibitors of human tyrosyl-DNA phosphodiesterase 1 (TDP1): qHTS in cells in presence of CPT; conditions: chicken DT40 Tdp1-/-;hTDP1 cells + 20 nM CPT, ATP luminescence, 48 h; series mostly up to 46.2 µM; note: nearly all actives have a fitted effect of over 55% in size
Source text: Human tyrosyl-DNA phosphodiesterase 1 (TDP1) is a novel repair gene, and we propose to use it as a new target for anticancer drug development. TDP1 is not an essential protein, but under treatment with topoisomerase I poison (camptothecin: CPT), TDP1 works as a critical factor for cell survival. To directly identify novel TDP1 inhibitors active in a cellular environment, we have knocked-out the Tdp1 gene in chicken DT40 cells (Tdp1-/-) and generated a complemented counterpart cells that contains a stable transfection of the human TDP1 gene (Tdp1-/-;hTDP1 cells). For the primary screen, Tdp1-/-;hTDP1 cells will be exposed to small molecules in the presence or absence of CPT, and their growth kinetics will be evaluated after 48 hours by measuring ATP activity. […] The hit compounds will then be evaluated in the presence or absence of CPT using Tdp1-/- cells. […] In tertiary assays, biochemical gel-based assays will be used to assess whether the hit compounds specifically target TDP1. To this end, we have screened this cell line against the MLSMR in two primary screens. In one screen we add CPT and in the other we screen in the absence of CPT; this AID represents the screen where CPT was present. NIH Chemical Genomics Center [NCGC] NIH Molecular Libraries Probe Centers Network [MLPCN] MLPCN Grant: MH095538 Assay Submitter (PI): Yves Pommier, NCI
DT40-hTDP1 cells with 20 nM Camptothecin (add 20 microL of 1 mM CPT stock in 1 L of cell culture medium) were dispensed at 400 cells/5microL/well in tissue culture treated 1536-well white wall/solid bottom assay plates (Greiner Bio-One North America, NC, U.S.A.) using a Multidrop Combi 8 channel dispenser (Thermo Fisher, Waltham, MA, USA). 23 nL compounds and controls were transferred using the pin tool (Kalypsys, San Diego, CA, USA) to the assay plates. The assay plates were then incubated at 37 masculineC for a minimum 48 hr. Three microL of Cell Titer Glo solution was added to the plates and incubated at RT in dark for 30 min. Luminescence was read using ViewLux (Perkin Elmer) with 1 sec exposure slow speed, high gain and 2x binning.
Potency is the fitted concentration of half-maximal effect.

Row | Compound | Potency | activity change, negative = growth inhibition
1 | O=S(=O)(O)C(F)(F)C(F)(F)C(F)(F)C(F)(F)F | inactive | –
2 | COC(=O)N1C(c2ccccc2)C1c1ccccc1 (stereo not given) | inactive | –
3 | COC(=O)C1=C(c2ccc(-c3ccccc3)c(F)c2)C[C@@H]2CC[C@H]1N2C(=O)NCc1ccc(F)cc1 | 16.4 µM (active) | –
4 | CN1C2CC3CC1C(O3)C2O (stereo not given) | inactive | –
5 | COC(=O)C1=C(c2cc3ccccc3s2)C[C@@H]2CC[C@H]1N2C(=O)NCCO | inactive | –
6 | CCC(C)(O)C(=O)OC1C(=O)OC2CC3C(C)=CC(=O)C(O)C3(C)C3C4(O)OCC23C1C(C)C4O (stereo not given) | 0.116 µM (active) | –
7 | CC(C)CN1CCN(Cc2ccccc2C(F)(F)F)CC1CCO (stereo not given) | inactive | –
8 | Cc1cc(=O)oc2c(C)c(OCC(=O)N3CCN(Cc4ccc5c(c4)OCO5)CC3)ccc12 | inactive | –
9 | CC(C)Nc1nc(Cl)nc(NC(C)C)n1 | inactive | –
10 | O=C(CN1CCCCC1)Nc1ccc(Br)cc1C(=O)c1ccccc1Cl | inactive | –
11 | O=C(c1cc(S(=O)(=O)N2CCOCC2)ccc1F)N1CCC2(CC1)OCCO2 | inactive | –
12 | Cc1cc(C=C2C(=O)NC(=O)NC2=O)c(C)n1-c1ccncc1 | inactive | –
13 | Cc1ccc(Cn2nnnc2CN2CCC(n3nnc4ccccc43)CC2)cc1 | inactive | –
14 | CN1CCC(N(C)Cc2cccnc2)CC1 | inactive | –
15 | COC(=O)C1=C(c2cc3ccccc3o2)C[C@@H]2CC[C@H]1N2C(=O)NC1CCCCC1 | 18.4 µM (active) | –
16 | CCCOC(=O)C1C2c3ccccc3C(c3ccccc32)C1C(=O)O (stereo not given) | inactive | –
17 | O=[N+]([O-])c1ccc(Cl)c(Cl)c1 | inactive | –
18 | CC(C)(C)[C@]1(O)C[C@@H]2OC(=O)C[C@@]23C(=O)O[C@@H]2OC(=O)[C@H](O)[C@]213 | inactive | –
19 | CNC(=O)O/N=C(\N)Cc1csc2ccc(Cl)cc12 | 16.4 µM (active) | –
20 | COC(=O)C1=C(c2ccc(F)cc2OCc2ccccc2)C[C@@H]2CC[C@H]1N2C(=O)NCc1ccc(OC)c(OC)c1 | 18.4 µM (active) | –
21 | CC(Cc1ccccc1)NCCC(c1ccccc1)c1ccccc1 (stereo not given) | 9.2 µM (active) | –
22 | CN1[C@@H]2CC[C@H]1CC(OC(=O)c1cc(Cl)cc(Cl)c1)C2 (stereo not given in full) | 18.8 µM (active) | –
23 | CCCCCCCCCCCCn1ccc(=N)cc1 | 0.461 µM (active) | –
24 | C[C@]12CCC3C(CC[C@H]4[C@H](O)[C@H](O)CC[C@]34C)C1CCC2=O (stereo not given in full) | 16.4 µM (active) | –

Row | Compound | Potency | activity change, negative = growth inhibition
25 | CC1CCCN1CCC(C(N)=O)(c1ccccc1)c1ccccc1 (stereo not given) | inactive | –
26 | CCOP(=O)(OCC)C(Cc1ccccc1)N=C(c1ccccc1)c1ccccc1 (stereo not given) | 16.4 µM (active) | –
27 | O=C(CN1CCCC1=O)NCCc1ccccc1 | inactive | –
28 | CCOCCc1c(O)[nH]c(=S)[nH]c1=O | inactive | –
29 | O=C1NC(=O)N(Cc2ccco2)C(=O)/C1=C\c1cccn1CCOc1ccccc1 | inactive | –
30 | CCC/C(=N\O)c1c[nH]c2ccccc12 | inactive | –
31 | CCOC(=O)C(O)(c1ccc(N)c(OC)c1)C(F)(F)F (stereo not given) | inactive | –
32 | CN(C)C(=O)Oc1ccc(NC(=O)N2CCOCC2)cc1 | inactive | –
33 | CCc1ccc(N(CC)C(=O)CCn2cnc3onc(-c4ccc(F)cc4)c3c2=O)cc1 | 16.4 µM (active) | –
34 | COc1ccc(N=Cc2c(O)n(C)c(=O)[nH]c2=O)cc1 | inactive | –
35 | CN(C)C(=O)Oc1cc(OC(=O)N(C)C)cc(C(O)CNC(C)(C)C)c1 (stereo not given) | inactive | –
36 | OCC#CC[N+]1(CC#Cc2ccccc2)CCCC1 | inactive | –
37 | CC(Cc1ccccc1)NC=O (stereo not given) | inactive | –
38 | Cc1cc(N2C(=O)C3CCCN3C2c2ccc(Cl)c(Cl)c2)no1 (stereo not given) | inactive | –
39 | Nc1ccc(Cc2ccc(N)c(Cl)c2)cc1Cl | inactive | –
40 | O=C(CCC(=O)N1C[C@H]2C[C@@H](C1)c1cccc(=O)n1C2)NCc1ccccc1C(F)(F)F | inactive | –
41 | CN1CCN(Cc2ccccc2C(F)(F)F)CC1 | inactive | –
42 | Cc1nn(Cc2ccccc2Cl)c(Cl)c1C(=O)OC(C(=O)NC(N)=O)C(C)C (stereo not given) | inactive | –
43 | COc1ccccc1-n1c(O)c(C=NC2CC2)c(=O)[nH]c1=O | inactive | –
44 | COc1ccc(-c2cc(NC=O)c3ncc(-c4cc(OC)c(OC)c(OC)c4)n3c2)c(OC)c1 | 0.58 µM (active) | –
45 | CCN1c2nc3c(C)cccn3c(=O)c2CC2(C(=O)N(C)C(=O)N(C)C2=O)C1C (stereo not given) | inactive | –
46 | CCCC[N+]1(C)C2CC(OC(=O)C(CO)c3ccccc3)CC1C1OC12 (stereo not given) | inactive | –
47 | CC1=CC(=O)C2=C(C)C[C@H](O)[C@H]3[C@H](C)C(=O)O[C@@H]3C12 (stereo not given in full) | inactive | –
48 | COc1ccc(-n2c(-c3ccccc3)nc3ccccc3c2=O)cc1 | 18.4 µM (active) | –

Row | Compound | Potency | activity change, negative = growth inhibition
49 | CC[N+](C)(CC)CCC[n+]1c(-c2ccccc2)c2cc(N)ccc2c2ccc(N)cc21 | 2.58 µM (active) | –
50 | O=C(NC(=S)N1C[C@H]2C[C@H](C1)c1cccc(=O)n1C2)c1ccc(F)cc1 | inactive | –
51 | CCN1C(=O)NC(=O)C2(CCCC2)C1=O | inactive | –
52 | CCCCC/C=C\C/C=C\C/C=C\C/C=C\CCCCCC(=O)NCCO | – | -4.85% [at 4.12 µM]
53 | NCC(O)c1ccc(O)cc1 (stereo not given) | inactive | –
54 | Cc1cccc(-n2c(C)nc3cc(C(=O)N4CCC5(CC4)OCCO5)ccc32)c1 | 20.6 µM (active) | –
55 | C=Cn1ccnc1P(=S)(c1cc(N(CC)CC)ns1)c1nccn1C=C | inactive | –
56 | O=C1NC(=O)N(CCc2ccc(F)cc2)C(=O)/C1=C/C=C/c1ccccc1 | 3.26 µM (active) | –
57 | Cn1cc(/C=C/c2nc3ccccc3c(=O)n2-c2ccccc2)c2ccccc21 | 10.3 µM (active) | –
58 | O=c1c2ccccc2nc(/C=C/c2ccco2)n1-c1ccccc1O | 14.6 µM (active) | –
59 | Cc1ccc(S(=O)(=O)N(C)c2ccc(C(=O)NCC3(N(C)C)CCCCC3)cc2)cc1 | inactive | –
60 | CNCC[C@H](Oc1ccc(C(F)(F)F)cc1)c1ccccc1 | 7.5 µM (active) | –
61 | C=CC12CN(C)[C@@H]3C4CO[C@H](C[C@H]41)[C@]1(C(=O)Nc4ccccc41)[C@@H]32 (stereo not given in full) | inactive | –
62 | C/C(CCc1c[nH]c2ccccc12)=N\O | inactive | –
63 | O=C(c1cc(-c2ccncc2)nc2ccccc12)N1CCC2(CC1)OCCO2 | inactive | –
64 | COC(=O)C1=C(c2c(C)noc2C)C[C@@H]2CC[C@H]1N2C(=O)NCc1ccc2c(c1)OCO2 | inactive | –
65 | C[C@@]12CCC3C(CC[C@@H]4CC(O)CC[C@@]34C)C1CCC2O (stereo not given in full) | inactive | –
66 | CNC(=O)N(C)c1nnc(C(C)(C)C)s1 | inactive | –
67 | CCOC(=O)CC1=C(C(=O)OCC)C2(C(=O)N1)C(C(=O)OC)=C(N)Oc1ccccc12 (stereo not given) | inactive | –
68 | COc1ccc(CCn2c(O)c(C=NCCCn3ccnc3)c(=O)[nH]c2=O)cc1OC | inactive | –
69 | C#C[C@]1(OC(=O)CCCCCC)CC[C@H]2[C@@H]3CCC4=CC(=O)CC[C@@H]4[C@H]3CC[C@@]21C | inactive | –
70 | CCN(N=Nc1nonc1OC)c1nonc1OC | inactive | –
71 | CNC(=S)N/N=C1\C2CN3CCN(C2)CC1(c1ccccc1)C3 | inactive | –
72 | CC(=O)OC1C2(CC3N4C(=O)C5(CO)SSC4(CC31O)C(=O)N5C)OC(C)C(C)(C)C2=O (stereo not given) | 0.146 µM (active) | –

Row | Compound | Potency | activity change, negative = growth inhibition
73 | CC(=CCOc1ccc2ccc(=O)oc2c1)C1=CC(=O)C(C)(C)O1 | 5.8 µM (active) | –
74 | O=c1[nH]c(O)c(C=Nc2cc(F)cc(F)c2)c(=O)[nH]1 | inactive | –
75 | CC(C)=C[C@@H]1[C@@H](C(=O)OCc2coc(Cc3ccccc3)c2)C1(C)C | inactive | –
76 | Cc1ccc(C)c(NC2=NCCCS2)c1 | inactive | –
77 | CC(C)(C)c1ccc(S(=O)(=O)Nc2ccc(O)c(Sc3nc4ccccc4s3)c2)cc1 | 18.4 µM (active) | –
78 | COC(=O)C1=C(c2cccc(OCc3ccccc3)c2)C[C@@H]2CC[C@H]1N2C(=O)NNCc1ccccc1 | 20.6 µM (active) | –
79 | Fc1cccc(F)c1CN1CCN(Cc2c(F)cccc2F)CC1 | inactive | –
80 | COc1ccc(NC(=O)c2cn(CCC#N)nc2-c2ccc([N+](=O)[O-])cc2)cc1 | inactive | –
81 | O=C1/C(=C\c2ccc3c(c2)OCO3)N2CCC1CC2 | inactive | –
82 | Cc1ccc(C(C)C)c(OCC(=O)N2CCN(CC(=O)N3CCOCC3)CC2)c1 | inactive | –
83 | CCN(CC)c1ccc([N+](=O)[O-])c2cccnc12 | inactive | –
84 | C[C@]12CCC3C(CC[C@H]4[C@H](O)[C@H](O)CC[C@]34C)C1CC[C@@H]2O (stereo not given in full) | inactive | –
85 | CC(=O)Nc1ccccc1C(=O)OCC(=O)c1cccc2ccccc12 | inactive | –
86 | Nc1ccc([N+](=O)[O-])cc1 | inactive | –
87 | COc1cc2[nH]c(C)c(CCN3CCN(c4ccccc4)CC3)c2cc1OC | 7.94 µM (active) | –
88 | c1ccc(CCCCN2CCC(c3ccccc3)CC2)cc1 | 16.8 µM (active) and 23.1 µM (active) | –
89 | c1cc2c(cc1CCNC1CCCCCC1)OCO2 | inactive | –
90 | O=c1[nH]c2ccccc2n1C1CCN(C(c2ccnc3ccccc23)c2nnnn2Cc2ccccc2)CC1 (stereo not given) | 20.6 µM (active) | –
91 | CCOC(=O)CC(SP1(=S)OCC2(CCCCO2)C(C2CCCCO2)O1)C(=O)OCC (stereo not given) | inactive | –
92 | CC(=O)Cc1ccc(OC(C)C)cc1 | inactive | –
93 | O=C(O)COc1ccccc1/C=C1\C(=O)NC(=O)N(CCC2=CCCCC2)C1=O | inactive | –
94 | Cc1cccc(-n2c(O)c(C=NC34CN5CN(CN(C5)C3)C4)c(=O)[nH]c2=O)c1 | inactive | –
95 | COc1cccc(C(=O)N2C[C@H]3C[C@@H](C2)c2cccc(=O)n2C3)c1 | inactive | –
